From PubChem BioAssay AID652020 (National Center for Advancing Translational Sciences (NCATS), 2013)
The other results are listed elsewhere or left out. Inconclusive results are not listed. Active and inactive are the calls of the source. Calls come from the whole dose curve; as a rule, active = well fitted curve in the direction sought with a large enough effect; inconclusive = small, poorly fitted or top-dose-only effect, or another doubt; inactive = no such curve, though single readings can be large or run the other way.

Biological target: Glutathione reductase, mitochondrial (Homo sapiens) (UniProt P00390)
Experiment: qHTS Assay for Inhibitors of Mammalian Selenoprotein Thioredoxin Reductase 1 (TrxR1): Counterassay in Glutathione Reductase (GR)
Text: The selenoprotein thioredoxin reductase (TrxR; EC 1.8.1.9) is a FAD containing homodimeric pyridine nucleotide-disulfide oxidoreductase with many cellular roles. Together with NADPH and its prime substrate thioredoxin (Trx), the enzyme forms the core of the Trx system. The mammalian Trx system exerts a wide spectrum of functions including redox regulation, antioxidant defense, regulation of transcription factors as well as support of cell growth and replication. Many of these functions involve the reduction of Trx, which may subsequently reduce a number of different substrates including ribonucleotide reductase, peroxiredoxins or NFkB. Mammalian TrxR itself also has a broad substrate specificity, reducing both protein and non-protein substrates, including low molecular weight compounds such as dehydroascorbate, lipoic acid, ubiquinone, and juglone. […]
Three microliters of reagents (100 microM NADPH and 60 nM hGR or 100 microM NADPH as no-enzyme control) was dispensed into 1,536-well black clear-bottomed plates (Buffer: 0.1 M potassium phosphate, pH 7.4/10 mM EDTA, 0.01 % Tween-20). […] The plate was transferred to a ViewLux high-throughput CCD imager (Perkin-Elmer, Wellesley, MA) where kinetic measurements (one read per 5 min for 6 reads, total time 25 min) of the TNB absorbance was acquired using a 405 excitation filter.

Sequence of Glutathione reductase, mitochondrial (Homo sapiens) (P00390 whole entry, looked up): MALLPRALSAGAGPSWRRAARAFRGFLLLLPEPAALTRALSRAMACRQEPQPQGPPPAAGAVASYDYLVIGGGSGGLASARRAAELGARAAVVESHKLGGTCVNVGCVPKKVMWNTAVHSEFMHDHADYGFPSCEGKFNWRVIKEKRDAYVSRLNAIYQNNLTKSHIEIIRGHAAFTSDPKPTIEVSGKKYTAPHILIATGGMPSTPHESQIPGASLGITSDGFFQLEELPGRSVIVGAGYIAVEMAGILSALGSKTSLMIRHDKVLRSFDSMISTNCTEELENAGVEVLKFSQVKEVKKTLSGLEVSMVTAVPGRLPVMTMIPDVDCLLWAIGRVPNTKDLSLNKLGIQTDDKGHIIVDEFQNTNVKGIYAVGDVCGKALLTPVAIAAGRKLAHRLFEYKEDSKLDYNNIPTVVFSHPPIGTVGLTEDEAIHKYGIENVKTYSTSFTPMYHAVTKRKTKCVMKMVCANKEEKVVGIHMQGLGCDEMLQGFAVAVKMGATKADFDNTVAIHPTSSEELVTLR

In the case of COc1ccc(-c2nc(CS(=O)CC(=O)N3CCC4(CC3)OCCO4)c(C)o2)cc1 (stereo unspecified), the outcome is reported as “inactive”.
